The list is not random: actives were taken first. Their share in the collection is about 6.1%.
MKP-1 inh = human dual specificity phosphatase 1 inhibition. P28562. recombinant MKP-1, OMFP hydrolysis fluorescence. inhibition, %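 (compounds tested at a single concentration somewhere between 10 and 100 µM)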. 65,000 compounds, 0.15% hits. AID 374;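 active = inhibition above about 50%, limit read from the data; inconclusive = inhibition over screen mean plus 3 SD, below that limit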;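 note: 0% = DMSO max control wells and 100% = wells with enzyme stopped by NaOH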
Target sequence (P28562 whole entry, looked up): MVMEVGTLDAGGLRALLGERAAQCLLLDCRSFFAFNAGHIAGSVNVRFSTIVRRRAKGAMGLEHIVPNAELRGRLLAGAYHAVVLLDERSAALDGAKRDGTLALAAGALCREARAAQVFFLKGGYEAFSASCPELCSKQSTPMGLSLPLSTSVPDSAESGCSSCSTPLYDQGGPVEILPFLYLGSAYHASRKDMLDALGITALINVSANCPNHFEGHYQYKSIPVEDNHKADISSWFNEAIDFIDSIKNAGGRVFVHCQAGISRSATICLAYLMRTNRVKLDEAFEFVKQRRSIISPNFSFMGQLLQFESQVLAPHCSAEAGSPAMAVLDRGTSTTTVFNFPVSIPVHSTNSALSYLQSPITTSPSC
Cdc25B block = inhibitors of human Cdc25B phosphatase. inhibition, %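 (compounds tested at 10 µM final in the well)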. recombinant Cdc25B, OMFP fluorescence Ex485/Em525. 65,000 compounds, 0.1% hits. P30305; in the data active = inhibition above about 50%
Hsp90 inh = displaces geldanamycin probe from tumor Hsp90 | NCI-N417 lysate Hsp90, Cy3B-geldanamycin FP displacement | inhibition, % at 30 µM | 64,000 compounds, 0.35% hits | AID 429;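 active = inhibition above 50%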;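 note: 0% = tracer plus lysate wells and 100% = tracer alone without lysate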
MMP13 inh = MMP13 (human) collagenase inhibition | inhibition, % at 4 µM | P45452 | 65,000 compounds, 0.07% hits | MMP-13 fTHP FRET cleavage, Mca fluorescence;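 active = inhibition above the mean of compound-free control plate wells plus 3 SD, cut at about 14% in these data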;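 note: 0% = DMSO wells and 100% = wells with reference MMP-13 inhibitor after basal subtraction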
M1 agonist = activates the M1 muscarinic receptor; CHO-M1 cells, Fluo-4 calcium fluorescence, agonist mode; hits give high values; 64,000 compounds, 3% hits; B-score at 10 µM;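 active = fluorescence rise, raw or as B-score row- and column-corrected plate score, outside the 99.7% band of its plate's samples, either direction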
M1 antagonist = M1 muscarinic receptor (rat) antagonism; CHO-M1 cells, Fluo-4 calcium, ACh EC80 antagonist mode; hits give low values; P08482; 64,000 compounds, 3.4% hits; AID 628; B-score at 10 µM;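 active = calcium fluorescence response, raw or row-and-column corrected B-score, differing from the plate sample mean either way at a set confidence level, mostly lower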
M1 ag confirm = confirmation of rat M1 muscarinic receptor agonists | fluorescence change (max-min) at 10 µM | 1,700 compounds, 19% hits | shares compounds with M1 agonist | CHO-M1 cells, Fluo-4 calcium fluorescence, agonist mode; actives lie on both sides | AID 1488;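 active = fluorescence change differs from the solvent-only DMSO control mean at a set confidence level in both duplicate runs; inconclusive = differs from solvent-only control mean in just one of two runs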;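 note: an EC20 dose of acetylcholine follows compound addition during the same imaging run; raw fluorescence intensity difference in instrument units with no normalization to controls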
M4 ag counter = activates rat M4 receptor in counter-screen for M1 agonists; 1,700 compounds, 9% hits; CHO M4/Gqi5 cells, Fluo-4 calcium fluorescence, agonist mode; actives lie on both sides; shares compounds with M1 agonist; AID 1741; fluorescence change (max-min) at 10 µM;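 active = fluorescence change differing from the plate's solvent-only control wells at 99.7% confidence in both duplicates, whether higher or lower; inconclusive = differs from solvent controls in only one of two duplicates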
Active calls of the source: *; ? = inconclusive; . = no result given.

SMILES	MKP-1 inh	Cdc25B block	Hsp90 inh	MMP13 inh	M1 agonist	M1 antagonist	M1 ag confirm	M4 ag counter
CCOC(=O)c1oc2cccc(O)c2c1CN1CCOCC1	9	-6	2	2	-0.1	0.4	.	.
CCN1CCN(C(CNC(=O)c2ccc3c(c2)OCO3)c2cccnc2)CC1 (configuration not stated)	-12	-20	-2	-2	0.3	0.64	.	.
CC(=O)c1cc2c(cc1NC(=O)Nc1cccc(Cl)c1)OCCO2	6	-6	-17	-25	19*	0.076	42	18
CCc1c(C)nc2ncnn2c1N1CCCC(C(=O)NCc2ccco2)C1 (configuration not stated)	-6	-8	-3	0	2.8*	-4.5*	?	-42
COC(=O)c1sc(NC(=O)c2cnccn2)c(C(=O)OC)c1C	10	-7	-2	0	0.33	-0.066	.	.
CCN(CC)CCCN1C(=O)C(=O)/C(=C(/O)c2ccccc2)C1c1ccccn1 (configuration not stated)	-8	20	-1	4	0.98	0.096	.	.
COc1ccc(C(=O)NCc2nnc(SC)n2C2CCCCC2)cc1	-8	-1	-2	-40	0.25	0.35	.	.
Oc1ccc2oc3c(c2c1/C=N/n1cnnc1)CCCC3	-2	1	1	-1	1.3*	1.2	?	-61
Cc1ccc(N2C(=O)c3cccc4c(N5CCN(C)CC5)ccc(c34)C2=O)c2cccnc12	0	3	-10	3	405*	-3.1*	956*	1220*
N#C/C(C(=O)NCc1ccco1)=C1/SC(Cc2ccc(F)cc2)C(=O)N1c1ccccc1 (configuration not stated)	-10	-5	1	5	2.4*	0.19	-21	?
CC(C)(C)C(=O)NC1CCN(S(=O)(=O)c2cccc(C(F)(F)F)c2)CC1	10	13	-2	-5	0.73	0.37	.	.
Cc1cccc(NC(=O)c2cc(NC(=O)c3ccco3)ccc2Cl)n1	-4	-4	-4	6	2.5*	-0.88	0.72	-8
CCOC(=O)N1CCN(C(=O)CCNS(=O)(=O)c2cc(Br)cnc2N)CC1	12	-1	-4	-7	1.1	-0.79	.	.
COc1ccc(OCC(O)Cn2c(=N)n(CCN3CCOCC3)c3ccccc32)cc1 (configuration not stated)	-39	-8	-3	-4	7.5*	-0.021	-26	-30
C=C(C)CSc1nnc2n(C)c(=O)c3c4c(sc3n12)CCC4	-4	18	-2	2	3.5*	0.0045	-19	?
O=C1COc2ccc(C(=O)CSc3nnc(Cc4cccs4)n3-c3ccccc3)cc2N1	21	-1	0	2	5.2*	0.45	5.3	-24
CC1=C(C#N)C(=O)OC(C)(C)C1	-19	-20	12	4	15*	-1.2	39	33
COc1ccc(S(=O)(=O)NCCCCNS(=O)(=O)c2ccc(OC)cc2)cc1	3	-11	-6	2	-4.2*	-2.2	-19	-23
O=C(COc1ccccc1Cl)N1CCN(c2ncccn2)CC1	5	-9	0	-3	-0.011	-0.36	.	.
COc1ccc(OC)c(C2C3CN(C(C)C)CC=C3C(C#N)=C(N)C2(C#N)C#N)c1 (configuration not stated)	12	5	0	-29	40*	-0.14	217*	212*
Cc1cc(C)n2nc(C(=O)OCC(=O)Nc3ccc4c(c3)OCO4)nc2n1	-2	-9	4	-3	-0.82	0.83	.	.
CCC(=O)Nc1ccccc1C(=O)N1CCOCC1	-2	4	-8	6	-0.03	0.46	.	.
OC(C#Cc1ccccn1)c1cccs1 (configuration not stated)	-15	1	-2	1	0.45	-0.62	.	.
Cc1cc(C)n2nc(C(=O)Nc3ccc4c(c3)OCO4)nc2n1	13	-7	3	4	4.5*	0.26	?	-52
O=C(O)c1ccc(Cl)c(NC(=O)C2CCCN2S(=O)(=O)c2cccc3nsnc23)c1 (configuration not stated)	-2	4	-4	7	-0.35	0.089	.	.
SMILES	MKP-1 inh	Cdc25B block	Hsp90 inh	MMP13 inh	M1 agonist	M1 antagonist	M1 ag confirm	M4 ag counter
Cc1nc(SCC(=O)Nc2c(C)n(C)n(-c3ccccc3)c2=O)n[nH]1	-10	4	-1	1	-0.032	0.71	.	.
C(=N\n1cnnc1)/c1ccc2c(c1)OCO2	14	6	-1	-4	-0.36	0.16	.	.
CCOc1ccccc1NC(=O)c1cccc(NC(=O)c2ccco2)c1	-1	-4	-4	-1	5.6*	-0.68	13	-24
Cc1ccc(-n2c(O)c(/C=N/n3cnnc3)c3ccccc3c2=O)cc1	29	6	-2	-13	26*	0.14	121*	54
Cc1ccc(CN2C(=O)CSc3ccc(C(=O)NCCN4CCOCC4)cc32)cc1	9	-6	1	-2	-0.43	-0.85	.	.
Cc1nc2nc(-c3cccs3)cn2nc1C	-10	-5	-13	-29	100*	0.54	1066*	1014*
O=C(COC(=O)CN1C(=O)C2CC=CCC2C1=O)Nc1cc(C(F)(F)F)ccc1N1CCOCC1 (configuration not stated)	4	-8	0	-6	3.6*	-0.59	?	?
CC(=O)NC(C)C(=O)OCc1ccc(Cl)cc1Cl (configuration not stated)	-8	-5	-2	-6	0.92	-0.013	.	.
C/C(N)=C(/C#N)C(=O)CSc1nc2cc(Cl)ccc2s1	26	-6	-13	4	5.1*	0.38	-8.7	-26
NC(=O)c1c(NC(=O)CSc2nnc(Cc3ccccc3)n2Cc2ccco2)sc2c1CCC2	6	-16	0	-18	7.3*	-1.8	-14	-22
O=C(NC1=NCCS1)c1cccc(S(=O)(=O)N2CCCCC2)c1	3	-16	.	0	-0.3	0.28	.	.
O=C(NCCN1Cc2ccccc2C1=O)c1cccs1	-7	-5	1	5	0.67	-0.58	.	.
CN1CC=C2C(C#N)=C(N)C(C#N)(C#N)C(c3cccc(Cl)c3Cl)C2C1 (configuration not stated)	26	-1	-12	-42	64*	0.68	243*	236*
Cc1occc1C(=O)NCc1ccccn1	8	-8	-21	0	2.2*	0.19	-2.8	-36

Assay outcomes deposited in PubChem BioAssay by several laboratories.
